This note sets out measurements from the supplement of paper PMC3545927.

The other results are listed elsewhere or left out. The true hit rate is not given.

In the experiment the target is furin, P09958. Description: furin cleavage Z-score vs untreated control; higher = more cleavage, active = 3.5 or more, inactive = 1 or less, 8 variable residues between constant flanks. Summed up:
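Sequencing of released DNA, tagged with adapters by PCR, gave read counts used as abundance. That DNA was freed when purified furin cut N-terminally bead-bound 8-mer peptides fused to a cDNA oligonucleotide, in 0.01 ml reactions at 1:10 enzyme:substrate in 50 mM HEPES pH 7.5 with CaCl2 and NaCl, lasting 7.5, 15 or 30 min. The cleavage Z-score was the lowess-adjusted log count versus furin-free reactions, scaled by median absolute deviation.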

furin, P09958, sequence (P09958 whole entry, the tested form may be a part): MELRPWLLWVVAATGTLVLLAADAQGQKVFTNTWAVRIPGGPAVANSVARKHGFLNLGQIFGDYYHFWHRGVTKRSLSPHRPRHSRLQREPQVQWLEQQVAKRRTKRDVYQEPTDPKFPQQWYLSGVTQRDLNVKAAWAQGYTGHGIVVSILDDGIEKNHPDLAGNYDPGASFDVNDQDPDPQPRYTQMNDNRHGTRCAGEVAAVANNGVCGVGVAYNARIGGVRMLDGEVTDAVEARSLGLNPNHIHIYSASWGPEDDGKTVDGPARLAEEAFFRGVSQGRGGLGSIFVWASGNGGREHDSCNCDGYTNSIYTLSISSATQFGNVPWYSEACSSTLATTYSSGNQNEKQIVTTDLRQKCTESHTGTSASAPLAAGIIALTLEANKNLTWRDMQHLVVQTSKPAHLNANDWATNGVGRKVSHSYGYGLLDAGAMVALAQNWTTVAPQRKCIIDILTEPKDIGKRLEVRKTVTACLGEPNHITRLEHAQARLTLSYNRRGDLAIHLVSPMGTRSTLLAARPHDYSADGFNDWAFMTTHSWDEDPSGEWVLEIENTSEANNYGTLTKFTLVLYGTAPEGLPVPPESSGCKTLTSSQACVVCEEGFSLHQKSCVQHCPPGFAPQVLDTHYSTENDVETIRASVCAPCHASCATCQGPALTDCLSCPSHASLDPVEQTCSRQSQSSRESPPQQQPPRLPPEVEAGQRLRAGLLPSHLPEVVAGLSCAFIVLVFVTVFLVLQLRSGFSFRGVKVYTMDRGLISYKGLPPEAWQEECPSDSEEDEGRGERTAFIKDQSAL

For the sequence CAGEVPSTEDAGNASASA [HC1096], the “furin cleavage Z-score” value (7.5 min) was -0.773 (inactive), the “furin cleavage Z-score” value (15 min) is -0.136 (inactive) and the “furin cleavage Z-score” value (30 min) is 0.506 (inactive).
Regarding CAPTPCSAHLAGNASASA [HC2479], the “furin cleavage Z-score” value by setting is: (7.5 min) -0.112 (inactive); (15 min) 0.764 (inactive); (30 min) 1.86.
As for CAFAPTLWARAGNASASA [HC1578], the “furin cleavage Z-score” value (7.5 min) is 0.686 (inactive), the “furin cleavage Z-score” value (15 min) was -1.55 (inactive) and the “furin cleavage Z-score” value (30 min) is 0.247 (inactive).
As for CAADVIPVRRAGNASASA [HC729], the “furin cleavage Z-score” value runs as follows: (7.5 min) -0.626 (inactive); (15 min) 1.64; (30 min) 0.64 (inactive).
On the same counts, the results for CAAKSRPVRGAGNASASA [FS-523] are 6.42 (active), 5.25 (active) and 5.42 (active).
As for CAAKSKFGYGAGNASASA [HC1419], the “furin cleavage Z-score” value (7.5 min) is 0.282 (inactive), the “furin cleavage Z-score” value (15 min) was 0.423 (inactive) and the “furin cleavage Z-score” value (30 min) was 0.234 (inactive).
As to CAHSKRKISWAGNASASA [FS-2865], the “furin cleavage Z-score” value was 1.39 (7.5 min), 0.543 (inactive) (15 min) and 1.88 (30 min).
Turning to CAHSKRRVRDAGNASASA [FS-663], the “furin cleavage Z-score” value is 13.2 (active) (7.5 min), 12.9 (active) (15 min) and 9.58 (active) (30 min).
The matching figures for CAMSKRDVLDAGNASASA [FS-2873]: -0.828 (inactive), -0.533 (inactive) and -0.677 (inactive).
The matching figures for CAKIARPKKRAGNASASA [FS-40]: 0.288 (inactive), -0.123 (inactive) and -0.964 (inactive).
With CAAKSRPKRRAGNASASA [FS-641], the “furin cleavage Z-score” value was 10.7 (active) (7.5 min), 12 (active) (15 min) and 8.13 (active) (30 min).
For CAHSSRPVRDAGNASASA [FS-1594], the “furin cleavage Z-score” value is 6.49 (active) (7.5 min), 7.91 (active) (15 min) and 7.38 (active) (30 min).
With CAGCTWMNSTAGNASASA [HC436], the “furin cleavage Z-score” value is, setting by setting: (7.5 min) 0.97 (inactive); (15 min) 0.0364 (inactive); (30 min) 1.16.
CAAAGQLDLSAGNASASA [HC1641]: the “furin cleavage Z-score” value by setting is: (7.5 min) -0.412 (inactive); (15 min) 0.71 (inactive); (30 min) -1.04 (inactive).
On to CAEVNTSTWVAGNASASA [HC2201], for which the “furin cleavage Z-score” value runs as follows: (7.5 min) 0.639 (inactive); (15 min) 0.541 (inactive); (30 min) 1.06.
Turning to CAVVCKSMSYAGNASASA [HC91], the “furin cleavage Z-score” value by setting is: (7.5 min) -0.0467 (inactive); (15 min) 0.255 (inactive); (30 min) 0.551 (inactive).
On to CATWPCSGSWAGNASASA [HC1848], for which the “furin cleavage Z-score” value is -0.614 (inactive) (7.5 min), -1.25 (inactive) (15 min) and -0.879 (inactive) (30 min).
For CASLTPCTCGAGNASASA [HC720], the “furin cleavage Z-score” value is, setting by setting: (7.5 min) -1.42 (inactive); (15 min) -1.23 (inactive); (30 min) -1.24 (inactive).
As to CALEECSQHLAGNASASA [HC1665], the “furin cleavage Z-score” value reads like this: (7.5 min) 0.42 (inactive); (15 min) 0.627 (inactive); (30 min) 0.0701 (inactive).
For the sequence CARKSRPVSVAGNASASA [FS-2273], the “furin cleavage Z-score” value is 0.443 (inactive) (7.5 min), -0.359 (inactive) (15 min) and 1.47 (30 min).
The matching figures for CAAKSRPVRDAGNASASA [FS-522]: 8.85 (active), 8.99 (active) and 6.37 (active).
Regarding CARVKRGWVWAGNASASA [FS-2101], the “furin cleavage Z-score” value is 2.07 (7.5 min), 4.37 (active) (15 min) and 8.77 (active) (30 min).
For the sequence CARVKRIFYQAGNASASA [FS-2530], the “furin cleavage Z-score” value was 1.69 (7.5 min), -1.51 (inactive) (15 min) and 0.645 (inactive) (30 min).
On the same counts, the results for CARVESENKVAGNASASA [HC1282] are 0.35 (inactive), -0.0116 (inactive) and 1.18.
Regarding CARVKRGSKVAGNASASA [FS-2100], the “furin cleavage Z-score” value (7.5 min) was determined as 2.43, the “furin cleavage Z-score” value (15 min) stood at 3.33 and the “furin cleavage Z-score” value (30 min) is 4.45 (active).
For the sequence CARSKRSWMWAGNASASA [FS-2459], the “furin cleavage Z-score” value (7.5 min) is 0.863 (inactive), the “furin cleavage Z-score” value (15 min) was 2.1 and the “furin cleavage Z-score” value (30 min) was 6.05 (active).
As for CARSKRGWVWAGNASASA [FS-2605], the “furin cleavage Z-score” value runs as follows: (7.5 min) 0.844 (inactive); (15 min) 3.21; (30 min) 4 (active).
As to CARPKRGWVWAGNASASA [FS-2164], the “furin cleavage Z-score” value by setting is: (7.5 min) -0.398 (inactive); (15 min) -0.529 (inactive); (30 min) 2.44.
Turning to CAAKSVCGPVAGNASASA [HC410], the “furin cleavage Z-score” value by setting is: (7.5 min) -0.0296 (inactive); (15 min) 1.97; (30 min) -1.19 (inactive).
Take CAVYNHLTPLAGNASASA [HC635]: the “furin cleavage Z-score” value (7.5 min) is -0.863 (inactive), the “furin cleavage Z-score” value (15 min) was 0.0646 (inactive) and the “furin cleavage Z-score” value (30 min) is -0.69 (inactive).
Take CAEEPCHRPSAGNASASA [HC2332]: the “furin cleavage Z-score” value reads like this: (7.5 min) 0.704 (inactive); (15 min) 0.583 (inactive); (30 min) -1.24 (inactive).
Turning to CARVARLLSAAGNASASA [FS-3114], the “furin cleavage Z-score” value reads like this: (7.5 min) -1.2 (inactive); (15 min) 0.294 (inactive); (30 min) -1.59 (inactive).
For CARVARSGRDAGNASASA [FS-3115], the “furin cleavage Z-score” value (7.5 min) came to 2.88, the “furin cleavage Z-score” value (15 min) is 2.99 and the “furin cleavage Z-score” value (30 min) is 4.3 (active).
Turning to CARVWRDSFLAGNASASA [FS-2407], the “furin cleavage Z-score” value runs as follows: (7.5 min) -0.29 (inactive); (15 min) 1.62; (30 min) 0.504 (inactive).
The matching figures for CAFLKRSGRDAGNASASA [FS-1324]: 4.93 (active), 3.96 (active) and 4.12 (active).
As for CARVARSRELAGNASASA [FS-1842], the “furin cleavage Z-score” value was 4.74 (active) (7.5 min), 5.44 (active) (15 min) and 7.45 (active) (30 min).
Consider CAKLKRSHELAGNASASA [FS-2868], for which the “furin cleavage Z-score” value is, setting by setting: (7.5 min) 0.465 (inactive); (15 min) 2.2; (30 min) 1.3.
As to CATPAETTVRAGNASASA [HC926], the “furin cleavage Z-score” value (7.5 min) is -0.713 (inactive), the “furin cleavage Z-score” value (15 min) is 1.4 and the “furin cleavage Z-score” value (30 min) is -0.157 (inactive).
As to CAGALVAFKIAGNASASA [HC1091], the “furin cleavage Z-score” value was -1.03 (inactive) (7.5 min), -0.999 (inactive) (15 min) and -1.45 (inactive) (30 min).
The matching figures for CAMGSSYGFQAGNASASA [HC1464]: 0.332 (inactive), -0.28 (inactive) and -0.392 (inactive).
The matching figures for CAEHVRKLRSAGNASASA [FS-990]: 9.51 (active), 9.45 (active) and 7.69 (active).
Turning to CASYFRKKRSAGNASASA [FS-1288], the “furin cleavage Z-score” value (7.5 min) is 10.9 (active), the “furin cleavage Z-score” value (15 min) was 10.4 (active) and the “furin cleavage Z-score” value (30 min) is 8.85 (active).
For CAEHFRKKRSAGNASASA [FS-1450], the “furin cleavage Z-score” value (7.5 min) was 13.1 (active), the “furin cleavage Z-score” value (15 min) was 12 (active) and the “furin cleavage Z-score” value (30 min) is 10.4 (active).
